# Whole data set: some 33,000 sequences, median “E-score (-0.5 to 0.5)” near -0.043, cut for the highest 2% near 0.37. What follows is part of a selection rich in the highest values, with near analogues and random picks from the rest.
# Molecular target: T1, Upc2 (UniProt Q12151)
# T1 sequence: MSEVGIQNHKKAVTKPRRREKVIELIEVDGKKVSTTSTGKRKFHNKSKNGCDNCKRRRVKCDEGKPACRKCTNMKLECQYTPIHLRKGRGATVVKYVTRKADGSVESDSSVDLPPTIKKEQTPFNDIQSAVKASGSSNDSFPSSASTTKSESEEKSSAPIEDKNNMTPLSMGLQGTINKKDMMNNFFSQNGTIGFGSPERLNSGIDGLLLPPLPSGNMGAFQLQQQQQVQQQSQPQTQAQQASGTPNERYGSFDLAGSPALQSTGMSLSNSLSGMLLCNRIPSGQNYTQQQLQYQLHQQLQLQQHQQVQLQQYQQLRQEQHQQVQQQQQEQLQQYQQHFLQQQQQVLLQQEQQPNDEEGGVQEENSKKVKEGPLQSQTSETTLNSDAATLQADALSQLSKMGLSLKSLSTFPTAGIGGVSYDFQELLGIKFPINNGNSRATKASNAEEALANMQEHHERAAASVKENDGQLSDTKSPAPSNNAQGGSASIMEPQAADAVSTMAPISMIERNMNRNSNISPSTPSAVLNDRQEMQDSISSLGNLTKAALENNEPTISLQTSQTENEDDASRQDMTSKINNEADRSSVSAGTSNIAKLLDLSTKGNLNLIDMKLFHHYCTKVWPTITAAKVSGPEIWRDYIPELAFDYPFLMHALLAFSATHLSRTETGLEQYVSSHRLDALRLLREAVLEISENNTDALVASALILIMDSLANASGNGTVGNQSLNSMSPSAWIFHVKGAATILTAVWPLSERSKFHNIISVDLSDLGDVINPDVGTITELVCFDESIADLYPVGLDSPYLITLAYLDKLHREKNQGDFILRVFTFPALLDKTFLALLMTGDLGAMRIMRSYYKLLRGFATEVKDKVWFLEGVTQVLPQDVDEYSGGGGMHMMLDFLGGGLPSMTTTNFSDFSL
# Assay: PBM E-score (8-mer binding enrichment) (E-score (-0.5 to 0.5)); higher = stronger / more preferred TF binding
# Conditions: protein concentration: 200 nM; construct: GST-full length
# Description: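 Universal 'all 10-mer' protein binding microarrays (Agilent AMADID 015681) probed with GST-tagged S. cerevisiae TFs (full-length or DBD) made by in vitro transcription/translation (PURExpress), about 100-200 nM. Bound TF was detected with fluorescent anti-GST. Each ungapped 8-mer (which stands for itself and its reverse complement) is scored by the PBM enrichment score (E-score), a modified Wilcoxon-Mann-Whitney statistic from -0.5 to +0.5, computed with the Universal PBM Analysis Suite. Scale: above 0.35 generally sequence-specific binding.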
row,Sequence,PBM E-score
1,CTACCACA,-0.234
2,CCTATGGC,-0.195
3,CTCAATAA,-0.213
4,ATGAACGA,0.459
5,CCGTATAA,0.483
6,AAGCCCAC,-0.0729
7,GCCTTCGC,-0.106
8,AAAAGACA,0.0436
9,ACTTGGCC,-0.0135
10,GAAACGAC,0.423
11,CACGTACG,0.346
12,ACGAGCCG,0.371
13,CCACGAAA,-0.0902
14,CACGTAGC,-0.0699
15,AAAAGCGA,0.175
16,CACCAATC,-0.249
17,AAACGCTG,0.244
18,AAAGGAGC,-0.113
19,TCCGCGCA,-0.0128
20,AAGAGGTC,-0.186
21,ACCGACGG,0.108
22,GCCTCCGC,-0.121
23,ATCTATAC,0.287
24,TCAAACAA,-0.0805
25,CCCTGCGC,-0.276

row,Sequence,PBM E-score
1,CCTTGTCC,-0.205
2,GAAACGGA,0.199
3,AACTCGTA,0.455
4,CAACGACA,0.313
5,CTTTTGGA,-0.147
6,CGATCGAA,0.24
7,ATTAGCCG,0.0535
8,CGGAAGAG,-0.146
9,CACGAACC,0.101
10,ATCGACGA,-0.0697
11,ACGAGCGC,0.347
12,GAAATGTC,-0.0124
13,ATCAAATC,-0.078
14,CAGTAGTC,0.0468
15,TCTCTCCA,-0.118
16,AACTATGC,0.051
17,GGTCTGCA,-0.156
18,AACGTACG,0.386
19,CGTAAATA,0.34
20,ACGAGGCA,0.408
21,ATACGACC,0.474
22,AACTAGTA,-0.0317
23,ACAGGTAA,-0.0299
24,CGTATGGA,0.423
25,CGTTCCGC,0.385

row,Sequence,PBM E-score
1,GCAAAACA,-0.144
2,ACACGGCG,-0.0227
3,GGTTCAGA,-0.186
4,ATGAGATG,-0.243
5,CGCCTTGC,-0.288
6,CCGAGGCA,-0.0905
7,AGTTCGTG,0.158
8,CCTTACAA,-0.227
9,CACGACCG,0.00924
10,TTTCCAAA,-0.0113
11,CATTTAGC,-0.0255
12,TAAAGCCA,0.0825
13,TACTCAGA,-0.0518
14,CTAAATTC,0.0497
15,AACGCTAG,-0.089
16,CACAGGCG,-0.208
17,ACGAAGGA,0.379
18,GAGCTTGC,-0.231
19,GGTACAAC,-0.0773
20,GAACGATC,0.429
21,CAACGAAG,0.235
22,ATGAGTGA,-0.101
23,ATAACGAC,0.159
24,GACGATGC,-0.0158
25,GTTCGTTA,0.403

row,Sequence,PBM E-score
1,GGTACCCA,-0.0644
2,ACGAGCCT,0.396
3,CACGTAAA,0.253
4,AGATGGCC,-0.176
5,ACGCTGGA,0.0743
6,ACTCGTAA,0.433
7,GCTGGATA,-0.131
8,TCGCAAAA,0.216
9,CGGTCGGA,-0.0376
10,CCGACGAA,0.067
11,ACATAGGC,-0.126
12,CCTGTACG,0.436
13,ATACGGCG,0.43
14,GGTTGGGA,-0.0786
15,CGACGACA,0.173
16,CGTACGGA,0.382
17,AAGAATCT,-0.148
18,ACGACGGA,0.37
19,GTCTCGAA,-0.0265
20,CGTATCAG,0.381
21,ATAACCTC,-0.0875
22,ACGAGCGA,0.379
23,AAAATGTC,0.14
24,AGTGTACG,0.417
25,AATCAAAA,-0.0286

row,Sequence,PBM E-score
1,CCCTAGCA,-0.26
2,CACACGAG,0.155
3,ATATATAA,0.141
4,AGATCGTA,0.387
5,ACCCTCTC,-0.197
6,GTACTCTA,-0.0205
7,CCTTAACA,-0.0468
8,AAGCTTCG,0.145
9,GAAGCAGA,-0.244
10,GGTCGTCA,-0.0836
11,AAACGGTC,0.344
12,CGTACAAA,0.421
13,ATAGTCTG,-0.124
14,ATCAGACG,0.0965
15,CCTTCCAA,-0.216
16,GGTTACGA,0.408
17,AAGATCGG,-0.0541
18,AACGCGTT,0.248
19,TGAAGGCA,-0.0834
20,CGCTTACG,0.372
21,TAACGAGA,0.391
22,CTACGAAA,0.272
23,GGGCTGTA,-0.0846
24,AACGTAAC,0.245
25,TAACGATA,0.387

row,Sequence,PBM E-score
1,AATAAACG,0.429
2,CTTGACTC,-0.0404
3,AGTCGTAC,0.452
4,GACGATAA,0.111
5,AACGACGT,0.408
6,CGGTACCA,-0.0953
7,GCGTCGAA,-0.0193
8,GAGTATAC,0.315
9,CAAGACAA,-0.0401
10,ACACGACA,0.221
11,ATATACCA,0.0254
12,CCATACGG,0.396
13,CTCGTACC,0.481
14,GAGAGGGA,-0.272
15,AGCCTTGC,-0.0435
16,CATCACTA,-0.183
17,GCTCGTTA,0.39
18,GCTGGACC,-0.0565
19,GACGATGA,-0.00259
20,CCATCGTA,0.44
21,CTGTTTAC,0.142
22,ATCGAGAG,0.0513
23,CATGAGTC,-0.0488
24,ATAACGTG,0.0885
25,ACGAGATG,0.38

row,Sequence,PBM E-score
1,TACGACGA,0.465
2,CGGATTTA,0.0862
3,AGCGTATG,0.268
4,TCGACGAA,-0.018
5,CCGATACG,0.392
6,CCGGTACA,0.106
7,CAGGACGG,-0.164
8,ACGAACGA,0.435
9,CTTACGCA,0.146
10,CGTATCAA,0.37
11,AGTATGCA,-0.3
12,CCTATACA,0.151
13,AGCCCTTC,-0.211
14,AGTACAGC,-0.156
15,CTCTTCGC,-0.12
16,ATCGTATC,0.426
17,ATTCGATA,0.0034
18,GACGAATC,0.138
19,AGTATCAG,-0.235
20,ACACGAAG,0.211
21,AAATACGT,0.109
22,CGCTATAC,0.392
23,CTCGCTGA,-0.136
24,CAGCATAA,-0.0242
25,CAGGTACC,-0.112

row,Sequence,PBM E-score
1,TAATCGAA,0.226
2,CTCGTTCA,0.476
3,GTTGCAGA,-0.126
4,CCGACGCG,0.16
5,CGCCTATC,-0.0576
6,AACCGTAT,0.375
7,CCGTATGA,0.392
8,GCGTTTTA,0.206
9,ACGAGAAA,0.349
10,AGATACGC,0.201
11,CGTCGTGC,0.0916
12,TCGGTGCA,-0.104
13,CGCTTACA,0.178
14,GACAACCC,0.0735
15,CCCATACC,0.0537
16,TCAACGAA,0.249
17,ACTTACGG,0.194
18,GTGAACAA,0.128
19,AACGACGG,0.437
20,AGTGTACC,-0.0597
21,CGCAGTCA,-0.228
22,GTGCTATA,0.128
23,ACTACGAA,0.185
24,CTATACCC,0.0307
25,ATATATCC,0.0459

row,Sequence,PBM E-score
1,CGTACAAG,0.442
2,GATCTTAA,0.159
3,CCAATAGC,-0.22
4,AACGACTT,0.305
5,AGTTTAGA,-0.00847
6,CGTATGAG,0.415
7,ACCCTGGC,-0.206
8,GGCAACAA,0.0296
9,AACCGTAA,0.233
10,GGCAGTTA,-0.21
11,AAAGCGAG,0.217
12,CGGTCACA,0.0569
13,GCGTAAAA,0.302
14,CTAACGAC,0.279
15,CCCGTAAC,0.248
16,ACGACTCG,0.381
17,AACGATGA,0.387
18,GGTTCGTA,0.445
19,ACGTCGTG,0.0636
20,GGACCTAC,0.0699
21,CTTCATCC,-0.177
22,AAAGGGGC,-0.127

# Reference: the supplement of paper PMC3334620
